“And” between values parts separate entries of the source, which are not always exact repeats. Equal entries are not always repeated. In all, about 5,500 compounds went through this assay and about 2,000 (36%) were called active. Not shown: some 18% with an inconclusive outcome. Cut-off read from the data, not from the text of the source: active = normalized growth mostly below about 0.91 (no sharp cut-off); inconclusive = no clear call, values can overlap the other calls; inactive = mostly above about 0.92. This is one part of the list.
Assay: chemical genetic growth profiling, strain panel (AID 1159580);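 note: tested at 20 µM; growth read once vehicle control cultures reached saturation at 30 °C; 1 = growth at the plate median or of vehicle wells; lower values mean less growth of the strain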
Settings: S. cerevisiae deletion strains, growth OD

Measured: normalized growth

CC(=O)OC1CCC2(C)C(=CC=C3C2CCC2(C)C3CCC2C(C)/C=C/C(C)C(C)C)C1(C)C (configuration not stated)
inactive: locus YAL021C, strain ccr4, hits give low values 0.994 | locus YAL026C, strain drs2, hits give low values 1.02 | locus YAL030W, strain snc1, hits give low values 1.02 | locus YBL061C, strain skt5, hits give low values 1.02 | locus YBR009C, strain hhf1, hits give low values 1.01 | locus YBR021W, strain FUR4, hits give low values 1.02 | locus YBR023C, strain chs3, hits give low values 1.03 | locus YBR171W, strain sec66, hits give low values 1.04 | locus YBR229C, strain ROT2, hits give low values 1.01 | locus YBR231C, strain swc5, hits give low values 1.04 | locus YBR279W, strain paf1, hits give low values 1.02 | locus YCL011C, strain gbp2, hits give low values 1.03 | locus YCL016C, strain dcc1, hits give low values 1.01 | locus YCL029C, strain bik1, hits give low values 1.01 | locus YCL069W, strain vba3, hits give low values 1.02 | locus YCR088W, strain abp1, hits give low values 1.03 | locus YDL005C, strain med2, hits give low values 1.04 | locus YDL035C, strain GPR1, hits give low values 1.03 | locus YDL040C, strain nat1, hits give low values 1.02 | locus YDL074C, strain BRE1, hits give low values 1.06 | locus YDL101C, strain DUN1, hits give low values 1.02 | locus YDL185W, strain tfp1, hits give low values 0.993 | locus YDL192W, strain arf1, hits give low values 1 | locus YDR001C, strain nth1, hits give low values 1.03 | locus YDR069C, strain doa4, hits give low values 1.02 | locus YDR101C, strain arx1, hits give low values 0.974 | locus YDR137W, strain rgp1, hits give low values 1.03 | locus YDR159W, strain sac3, hits give low values 1.04 | locus YDR162C, strain NBP2, hits give low values 0.995 | locus YDR195W, strain ref2 1.05 | locus YDR297W, strain sur2, hits give low values 1.02 | locus YDR318W, strain mcm21, hits give low values 1 | locus YDR334W, strain swr1, hits give low values 1.03 | locus YDR335W, strain msn5, hits give low values 1.02 | locus YDR388W, hits give low values 1.02 | locus YDR392W, strain spt3, hits give low values 0.992 | locus YDR502C, strain sam2, hits give low values 0.989 | locus YEL003W, strain gim4, hits give low values 1.03 | locus YEL037C, strain rad23, hits give low values 1.02 | locus YEL061C, strain CIN8 (second series), hits give low values 1.04 | locus YEL061C, strain CIN8, hits give low values 1.01 | locus YER015W, strain faa2, hits give low values 1.03 | locus YER016W, strain bim1, hits give low values 1.02 | locus YER110C, hits give low values 1.01 | locus YER111C, strain swi4, hits give low values 1.02 | locus YER155C, strain BEM2 (second series), hits give low values 1.05 | locus YER155C, strain BEM2, hits give low values 0.998 | locus YER167W, strain BCK2, hits give low values 1.04 | locus YFR010W, strain ubp6, hits give low values 1.04 | locus YGL078C, strain dbp3, hits give low values 0.987 | locus YGL086W, strain mad1, hits give low values 0.994 | locus YGL167C, strain pmr1, hits give low values 1.02 | locus YGL173C, strain kem1, hits give low values 1.03 | locus YGL227W, strain vid30, hits give low values 1.03 | locus YGL240W, strain doc1, hits give low values 1 | locus YGL248W, strain PDE1, hits give low values 1.01 | locus YGL253W, strain hxk2, hits give low values 1.03 | locus YGR078C, strain PAC10, hits give low values 1.04 | locus YGR135W, strain pre9, hits give low values 0.996 | locus YGR252W, strain gcn5, hits give low values 1.03 | locus YHR013C, strain ard1, hits give low values 1.03 | locus YHR027C, strain rpn1, hits give low values 1.04 | locus YHR030C, strain SLT2, hits give low values 1.01 and 0.996 | locus YHR079C, strain IRE1 (second series), hits give low values 0.998 | locus YHR079C, strain IRE1, hits give low values 1.03 | locus YHR094C, strain hxt1, hits give low values 0.991 | locus YHR129C, strain ARP1, hits give low values 1.03 | locus YHR142W, strain chs7, hits give low values 1.05 | locus YHR200W, strain rpn10, hits give low values 0.986 | locus YIL066C, strain RNR3, hits give low values 1.03 | locus YIL073C, strain SPO22, hits give low values 1.03 | locus YIL125W, strain kgd1, hits give low values 1 | locus YIR030C, strain dcg1, hits give low values 1 | locus YJL092W, strain hpr5, hits give low values 1.03 | locus YJL095W, strain BCK1 (second series), hits give low values 1.02 | locus YJL095W, strain BCK1, hits give low values 1.03 and 0.996 | locus YJL115W, strain asf1, hits give low values 1.03 | locus YJL129C, strain trk1, hits give low values 1.05 | locus YJL134W, strain LCB3, hits give low values 1.01 | locus YJL154C, strain vps35, hits give low values 1.03 | locus YJL164C, strain tpk1, hits give low values 1.01 | locus YJL166W, strain qcr8, hits give low values 1.02 | locus YJL168C, strain set2, hits give low values 1 | locus YJL187C, strain SWE1 (second series), hits give low values 1.03 | locus YJL187C, strain SWE1, hits give low values 1.04 | locus YJR043C, strain POL32, hits give low values 1.03 | locus YJR066W, strain TOR1, hits give low values 0.936 | locus YKL009W, strain mrt4, hits give low values 1.01 | locus YKL068W, hits give low values 1.01 | locus YKL085W, strain MDH1 (second series), hits give low values 1 | locus YKL085W, strain MDH1, hits give low values 1 | locus YKL160W, strain elf1, hits give low values 0.997 | locus YKR001C, strain vps1, hits give low values 0.988 | locus YKR026C, strain gcn3, hits give low values 1.03 | locus YKR091W, strain srl3, hits give low values 1.03 | locus YLL001W, strain dnm1, hits give low values 1.01 | locus YLL026W, hits give low values 1.02 | locus YLL041C, strain sdh2, hits give low values 1.02 | locus YLR027C, strain aat2, hits give low values 1 | locus YLR039C, strain RIC1, hits give low values 1.04 | locus YLR058C, strain SHM2, hits give low values 1.01 | locus YLR102C, strain apc9, hits give low values 0.988 | locus YLR113W, strain HOG1, hits give low values 0.995 | locus YLR221C, strain rsa3, hits give low values 1.02 | locus YLR258W, strain gsy2, hits give low values 1 | locus YLR262C, strain YPT6 (second series), hits give low values 1.01 | locus YLR262C, strain YPT6, hits give low values 1.07 | locus YLR268W, strain sec22, hits give low values 0.998 | locus YLR320W, strain mms22, hits give low values 1.03 | locus YLR330W, strain CHS5, hits give low values 1.02 | locus YLR342W, strain FKS1 (second series), hits give low values 1.12 | locus YLR342W, strain FKS1, hits give low values 1.02 | locus YLR357W, strain rsc2, hits give low values 1.06 | locus YLR370C, strain arc18, hits give low values 1.06 | locus YLR371W, strain rom2, hits give low values 1.01 | locus YLR384C, strain iki3, hits give low values 1.03 | locus YLR418C, strain cdc73, hits give low values 1.02 | locus YML016C, strain PPZ1, hits give low values 1 | locus YML032C, strain rad52, hits give low values 1 | locus YML120C, strain ndi1, hits give low values 1.02 | locus YML124C, strain tub3, hits give low values 0.987 | locus YMR058W, strain fet3, hits give low values 1.05 | locus YMR078C, strain ctf18, hits give low values 0.998 | locus YMR125W, strain sto1, hits give low values 1.03 | locus YMR129W, hits give low values 1.03 | locus YMR205C, strain PFK2, hits give low values 1.02 | locus YMR223W, strain ubp8, hits give low values 1 | locus YMR231W, strain pep5, hits give low values 1.02 | locus YMR263W, strain SAP30, hits give low values 1.03 | locus YMR307W, strain GAS1, hits give low values 1 | locus YNL067W, strain RPL9B, hits give low values 1.04 | locus YNL071W, strain lat1, hits give low values 1.03 | locus YNL183C, strain NPR1, hits give low values 0.965 | locus YNL209W, strain ssb2, hits give low values 1.01 | locus YNL233W, strain BNI4, hits give low values 1.03 | locus YNL248C, strain rpa49, hits give low values 0.965 | locus YNL250W, strain rad50, hits give low values 0.99 | locus YNL271C, strain bni1, hits give low values 1 | locus YNL298W, strain CLA4, hits give low values 0.979 | locus YNL307C, strain MCK1, hits give low values 1.02 | locus YNL322C, strain KRE1 (second series), hits give low values 1.02 | locus YNL322C, strain KRE1, hits give low values 1.02 | locus YNR049C, strain mso1, hits give low values 1.02 | locus YNR052C, strain pop2, hits give low values 1.01 | locus YOL012C, strain htz1 1.7 | locus YOL147C, strain pex11, hits give low values 1 | locus YOR001W, strain rrp6, hits give low values 1.04 | locus YOR061W, strain CKA2, hits give low values 1 | locus YOR069W, strain VPS5, hits give low values 1.01 | locus YOR070C, strain gyp1, hits give low values 1.02 | locus YOR080W, strain dia2, hits give low values 1.02 | locus YOR083W, strain WHI5, hits give low values 0.998 | locus YOR106W, strain vam3, hits give low values 1.02 | locus YOR136W, strain idh2, hits give low values 0.987 | locus YOR144C, strain elg1, hits give low values 0.988 | locus YOR184W, strain ser1, hits give low values 0.983 | locus YOR231W, strain MKK1, hits give low values 1.04 | locus YOR265W, strain rbl2, hits give low values 1.01 | locus YOR270C, strain vph1, hits give low values 1.03 | locus YOR290C, strain snf2, hits give low values 0.993 | locus YOR316C, strain cot1, hits give low values 0.989 | locus YPL051W, strain arl3, hits give low values 1.02 | locus YPL055C, strain LGE1, hits give low values 1.07 | locus YPL078C, strain atp4, hits give low values 0.999 | locus YPL106C, strain sse1, hits give low values 1.05 | locus YPL240C, strain hsp82, hits give low values 1.03 | locus YPL256C, strain CLN2, hits give low values 1.04 | locus YPR119W, strain clb2, hits give low values 1 | locus YPR141C, strain kar3, hits give low values 0.982 | locus YPR163C, strain tif3, hits give low values 0.978 | locus YPR167C, strain met16, hits give low values 1.01 | strain wtn01, hits give low values 0.984
